Assay results as given in PubChem BioAssay AID504332 (National Center for Advancing Translational Sciences (NCATS), 2011).
Values joined by “and” are separate entries in the source; they are usually repeats but may differ in a detail not shown here. Identical values can stand only once. The campaign covered roughly 350,000 compounds. About 31,000 (8.9%) were called active. Another 15% or so got no clear call; they are omitted. Calls come from the whole dose curve; as a rule, active = well fitted inhibition curve with a large enough effect; inconclusive = small, poorly fitted or top-dose-only effect; inactive = no such curve, though single readings can be large or run the other way. The list comes from a sample in which actives are over-represented; it also holds similar structures and randomly drawn compounds. Some compounds were tested as several samples or in several runs, with calls that do not always agree.

These molecules were tested against Histone-lysine N-methyltransferase EHMT2 (Homo sapiens) (UniProt Q96KQ7) (assay: qHTS Assay for Inhibitors of Histone Lysine Methyltransferase G9a). Conditions: G9a H3K9 monomethylation, AlphaScreen, 2 h; series mostly up to 59 µM; activity, negative = inhibition: at the top concentration.
Procedure, shortened: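 AlphaScreen detection with an anti-monomethyl H3K9 antibody quantified product after a 2 h room-temperature reaction containing 500 nM biotinylated H3K9 peptide, 20 µM SAM and 20 nM enzyme, which had been preincubated 15 min with compound.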
% is set by controls: 0 for no effect and ±100 for the full control effect; potency is the fitted concentration of half-maximal effect.
Note: nearly all actives have a fitted effect of over 75% in size.

Sequence of Histone-lysine N-methyltransferase EHMT2 (Homo sapiens) (Q96KQ7 913-1193 limits assumed): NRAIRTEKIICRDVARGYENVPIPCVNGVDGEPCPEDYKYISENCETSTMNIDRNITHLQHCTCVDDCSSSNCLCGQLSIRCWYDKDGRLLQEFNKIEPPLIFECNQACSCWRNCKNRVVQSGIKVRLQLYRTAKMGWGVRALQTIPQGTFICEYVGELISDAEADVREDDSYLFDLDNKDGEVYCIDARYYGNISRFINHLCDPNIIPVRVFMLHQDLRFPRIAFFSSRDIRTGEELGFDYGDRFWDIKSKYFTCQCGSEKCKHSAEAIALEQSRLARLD

| Structure (SMILES) | activity, negative = inhibition | Potency |
| --- | --- | --- |
| COc1ccc(CN2CCCCC2C)cc1OC (configuration not stated) | 4.38% [at 102 µM] (inactive) | – |
| Nc1ncc(S(=O)(=O)Nc2ccc(OC(F)(F)F)cc2)cn1 | 1.47% (inactive) | – |
| CC1CN(C(=S)Nc2ccc(S(N)(=O)=O)cc2)CC(C)O1 (configuration not stated) | 38.7% [at 102 µM] (inactive) | – |
| CCOc1ccc(N2C(=O)CSC2=NC#N)cc1 | -16.5% [at 12.7 µM] (inactive) | – |
| CCN(CC)C(=O)c1nc[nH]c1C(=O)N(C)Cc1ccccc1 | -4.89% [at 2.33 µM] (inactive) | – |
| COC(=O)c1sc(=S)n(-c2ccc(Cl)cc2)c1C | -36.4% (inactive) | – |
| COc1cc(C(c2c(NC(=O)c3ccco3)sc(C)c2C)N2CCOCC2)cc(OC)c1OC (configuration not stated) | – | 50.1 µM (active) |
| COc1cccc(CNCCSc2nnnn2C)c1OCc1ccccc1Cl | -3.67% (inactive) | – |
| CC(Oc1ccc(Br)cc1)C(=O)NC1CCCCCC1 (configuration not stated) | 35.3% [at 12.7 µM] (inactive) | – |
| Cc1ccc(COC(=O)CN2C(=O)NC3(CCCC3)C2=O)cc1 | -12.1% [at 12.7 µM] (inactive) | – |
| COc1cc(C(=O)N2CCN(C)CC2)cc(OC)c1OC | -4.42% [at 102 µM] (inactive) | – |
| COc1ccc(Br)cc1CNC(=O)c1cc(=O)[nH]c2ccc(S(=O)(=O)N3CCCC3)cc12 | -3.57% (inactive) | – |
| Oc1cc2c(cc1O)CN(C(=S)NCCc1ccc(Cl)cc1)CCC2 | – | 3.55 µM (active) and 2 µM (active) and 4.74 µM (active) |
| O=C(NC(=S)Nc1ccccc1C(=O)O)c1ccc(-c2ccc(Br)cc2)o1 | – | 22.4 µM (active) |
| CCOc1ccc(/C=C/C(=O)N(CC)CC(=O)NCc2cccs2)cc1OC | 7.69% [at 2.33 µM] (inactive) | – |
| CC(=O)Nc1ccc2nc(SCCOc3cc(C)cc(C)c3)sc2c1 | -9.85% (inactive) | – |
| CCc1cccc(NC(=O)CN(c2ccc(C)c(C)c2)S(=O)(=O)c2ccsc2C(=O)OC)c1 | 5.26% (inactive) | – |
| O=C(CN1CCN(c2ccccc2)CC1)Nc1ccc(F)cc1 | 15.6% [at 102 µM] (inactive) | – |
| NS(=O)(=O)c1ccc(NC(=S)NC(=O)c2cccnc2)cc1 | – | 50.1 µM (active) |
| O=C(Nc1ccc(Cl)cc1)Nc1ccc(C(=O)N2CCOCC2)cc1 | 9.93% [at 102 µM] (inactive) | – |
| CCOc1cc(CNC(=O)c2sc3ncnc(N(C)C4CCCCC4)c3c2C)ccc1OC | -2.1% (inactive) | – |
| CCC(=O)c1ccc(OCC(=O)N(CC)CC2COc3ccccc3O2)cc1 (configuration not stated) | 1.74% [at 102 µM] (inactive) | – |
| O=c1oc2ccc(C#CC3(O)CCCCC3)cc2cc1-n1cc(-c2ccsc2)nn1 | -0.586% [at 0.501 µM] (inactive) | – |
| Cc1ccccc1NC(=S)N(CCCN1CCOCC1)Cc1cccs1 | 15% (inactive) | – |

| Structure (SMILES) | activity, negative = inhibition | Potency |
| --- | --- | --- |
| COc1ccccc1-c1nnc(SCC(N)=O)o1 | -28.6% (inactive) | – |
| Cc1ccc(C(=O)Oc2ccc(C(=S)N3CCOCC3)cc2)cc1 | 10.7% [at 2.33 µM] (inactive) | – |
| CN1C2CCC1CC(NC(=O)c1ccc([N+](=O)[O-])cc1)C2 (configuration not stated) | 10.7% [at 102 µM] (inactive) | – |
| COc1ccccc1Nc1cc(C(=O)NCCCN(C)C2CCCCC2)c2ccccc2n1 | 10.4% (inactive) | – |
| Cc1cccc(-c2nc(Nc3ccc(O)cc3)c3ccccc3n2)c1 | 9.03% [at 12.7 µM] (inactive) | – |
| O=C(NNC(=S)Nc1ccccc1)c1cccc(S(=O)(=O)N2CCOCC2)c1 | – | 31.6 µM (active) |
| Cc1c(C)n(Cc2ccc(Cl)cc2)c2ccc(C(=O)NCCCN3CCOCC3)cc12 | – | 44.7 µM (active) |
| COCCN(Cc1ccccc1)C(=O)Cc1ccc(S(=O)(=O)N2CCOCC2)s1 | -3.78% [at 12.7 µM] (inactive) | – |
| CCOc1ccccc1/C=c1\sc2nc(-c3ccco3)nn2c1=O | – | 35.5 µM (active) |
| CC1CCCCC12NC(=O)N(CC(=O)OCC(=O)NCc1ccc(F)cc1)C2=O (configuration not stated) | 13.1% (inactive) | – |
| CCc1cc(C(c2ccccc2OC)N2CCOCC2)c(NC(=O)c2ccccc2)s1 (configuration not stated) | 7.98% [at 0.501 µM] (inactive) | – |
| COc1ccc(NC(=O)CN(C)C(=O)CC2CCCCC2)cc1 | 0.205% [at 102 µM] (inactive) | – |
| COc1ccc(C2CC(c3cccs3)=NN2c2ccc(F)cc2)cc1OC (configuration not stated) | – | 3.98 µM (active) |
| Cc1oc2c(c1C(=O)Nc1ccc(F)c(F)c1)C1=NCCN1C=N2 | 6.48% (inactive) | – |
| O=C(Nc1ccc2nc(SCC(=O)N3CCc4ccccc43)sc2c1)c1ccccc1F | 33.7% (inactive) | – |
| COc1cc(NC(=O)c2nn(-c3ccc(C)cc3)c(=O)c3c2c2ccccc2n3C)cc(OC)c1OC | 7.8% (inactive) | – |
| COc1ccc(Cl)cc1NC(=O)CN(C)C(=O)CNC(=O)C12CC3CC(CC(C3)C1)C2 | 7.61% [at 12.7 µM] (inactive) | – |
| CCC(=O)N1CCc2cc(S(=O)(=O)NC(C(=O)Nc3ccc(C(C)=O)cc3)C(C)C)ccc21 (configuration not stated) | 1.46% (inactive) | – |
| Cc1cccc(N2CC(C(=O)Nc3ccccc3N3CCCC3)CC2=O)c1C (configuration not stated) | – | 70.8 µM (active) |
| NC(=O)NC(=O)C(OC(=O)CCNS(=O)(=O)c1ccccc1)c1ccccc1 (configuration not stated) | -49.4% (inactive) | – |
| Cc1ccc(NC(=O)c2cccc(N(C)C)c2)cc1NC(=O)c1ccc(O)cc1 | – | inactive and 14.1 µM (active) |
| O=C(Nc1nc(-c2ccco2)c(-c2ccco2)s1)c1ccco1 | 16.3% [at 2.33 µM] (inactive) | – |
| Cc1cccc(C(=O)NCCc2nc3ccccc3n2Cc2ccccc2Cl)c1 | -2.51% (inactive) | – |
